Positions count from the first letter of the chain named. Whole data set: some 16,000 sequences, median “ka relative to ugcaugu” near 0.0091, cut for the highest 2% near 0.032. Only a selection was taken, and the highest values are over-represented in it overall.

Sequences and labels used below:
T1: RBFOX1 RRM (Homo sapiens, UniProt Q9NWB1 109-208)
T1 sequence: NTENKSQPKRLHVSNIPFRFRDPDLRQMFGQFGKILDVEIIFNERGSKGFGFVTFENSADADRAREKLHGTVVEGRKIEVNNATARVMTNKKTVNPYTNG

B1: UGUUGCG (DNA:RNA)
RNA: GGGAGACCGGAAUUCAGAUUGUCCUGUUGCGUUAAAUCCCGUCGUAGCCACCA
DNA 1: CAATCTGAATTCCGGTCTCCC
DNA 2: TGGTGGCTACGACGGGATT
B2: CGUUGCG (DNA:RNA)
RNA: B1 RNA with U25C
DNA 1: CAATCTGAATTCCGGTCTCCC
DNA 2: TGGTGGCTACGACGGGATT
B3: UGCGUUG (DNA:RNA)
RNA: B1 RNA with U27C, U28G, G29U, C30U
DNA 1: CAATCTGAATTCCGGTCTCCC
DNA 2: TGGTGGCTACGACGGGATT
B4: AAUGGAA (DNA:RNA)
RNA: B1 RNA with U25A, G26A, U28G, C30A, G31A
DNA 1: CAATCTGAATTCCGGTCTCCC
DNA 2: TGGTGGCTACGACGGGATT
B5: UGCUCCC (DNA:RNA)
RNA: B1 RNA with U27C, G29C, G31C
DNA 1: CAATCTGAATTCCGGTCTCCC
DNA 2: TGGTGGCTACGACGGGATT
B6: UGGCCCG (DNA:RNA)
RNA: B1 RNA with U27G, U28C, G29C
DNA 1: CAATCTGAATTCCGGTCTCCC
DNA 2: TGGTGGCTACGACGGGATT
B7: GUGCUCU (DNA:RNA)
RNA: B1 RNA with U25G, G26U, U27G, U28C, G29U, G31U
DNA 1: CAATCTGAATTCCGGTCTCCC
DNA 2: TGGTGGCTACGACGGGATT
B8: GUGCUCG (DNA:RNA)
RNA: B1 RNA with U25G, G26U, U27G, U28C, G29U
DNA 1: CAATCTGAATTCCGGTCTCCC
DNA 2: TGGTGGCTACGACGGGATT
B9: GUGCUCC (DNA:RNA)
RNA: B1 RNA with U25G, G26U, U27G, U28C, G29U, G31C
DNA 1: CAATCTGAATTCCGGTCTCCC
DNA 2: TGGTGGCTACGACGGGATT
B10: CGUGCUC (DNA:RNA)
RNA: B1 RNA with U25C, U28G, G29C, C30U, G31C
DNA 1: CAATCTGAATTCCGGTCTCCC
DNA 2: TGGTGGCTACGACGGGATT
B11: UGGCUCC (DNA:RNA)
RNA: B1 RNA with U27G, U28C, G29U, G31C
DNA 1: CAATCTGAATTCCGGTCTCCC
DNA 2: TGGTGGCTACGACGGGATT
B12: UGCUCCG (DNA:RNA)
RNA: B1 RNA with U27C, G29C
DNA 1: CAATCTGAATTCCGGTCTCCC
DNA 2: TGGTGGCTACGACGGGATT
B13: UGGCUCG (DNA:RNA)
RNA: B1 RNA with U27G, U28C, G29U
DNA 1: CAATCTGAATTCCGGTCTCCC
DNA 2: TGGTGGCTACGACGGGATT
B14: CGCUACC (DNA:RNA)
RNA: B1 RNA with U25C, U27C, G29A, G31C
DNA 1: CAATCTGAATTCCGGTCTCCC
DNA 2: TGGTGGCTACGACGGGATT
B15: AGAGCCU (DNA:RNA)
RNA: B1 RNA with U25A, U27A, U28G, G29C, G31U
DNA 1: CAATCTGAATTCCGGTCTCCC
DNA 2: TGGTGGCTACGACGGGATT
B16: UAUGCGC (DNA:RNA)
RNA: B1 RNA with G26A, U28G, G29C, C30G, G31C
DNA 1: CAATCTGAATTCCGGTCTCCC
DNA 2: TGGTGGCTACGACGGGATT
B17: CUUCGUU (DNA:RNA)
RNA: B1 RNA with U25C, G26U, U28C, C30U, G31U
DNA 1: CAATCTGAATTCCGGTCTCCC
DNA 2: TGGTGGCTACGACGGGATT
B18: UCCGGCC (DNA:RNA)
RNA: B1 RNA with G26C, U27C, U28G, G31C
DNA 1: CAATCTGAATTCCGGTCTCCC
DNA 2: TGGTGGCTACGACGGGATT
B19: UUACUUG (DNA:RNA)
RNA: B1 RNA with G26U, U27A, U28C, G29U, C30U
DNA 1: CAATCTGAATTCCGGTCTCCC
DNA 2: TGGTGGCTACGACGGGATT
B20: GAGUGAG (DNA:RNA)
RNA: B1 RNA with U25G, G26A, U27G, C30A
DNA 1: CAATCTGAATTCCGGTCTCCC
DNA 2: TGGTGGCTACGACGGGATT
B21: CAGGUUU (DNA:RNA)
RNA: GGGAGACCGGAAUUCAGAUUGUCCCAGGUUUUUAAAUCCCGUCGUAGCCACCA
DNA 1: CAATCTGAATTCCGGTCTCCC
DNA 2: TGGTGGCTACGACGGGATT
B22: CGCCAGG (DNA:RNA)
RNA: B1 RNA with U25C, U27C, U28C, G29A, C30G
DNA 1: CAATCTGAATTCCGGTCTCCC
DNA 2: TGGTGGCTACGACGGGATT
B23: CGGAAGC (DNA:RNA)
RNA: B21 RNA with A26G, G28A, U29A, U30G, U31C
DNA 1: CAATCTGAATTCCGGTCTCCC
DNA 2: TGGTGGCTACGACGGGATT
B24: GGGAGCU (DNA:RNA)
RNA: B1 RNA with U25G, U27G, U28A, G31U
DNA 1: CAATCTGAATTCCGGTCTCCC
DNA 2: TGGTGGCTACGACGGGATT
B25: GGAGAGC (DNA:RNA)
RNA: B21 RNA with C25G, A26G, G27A, U29A, U30G, U31C
DNA 1: CAATCTGAATTCCGGTCTCCC
DNA 2: TGGTGGCTACGACGGGATT
B26: GGGGAGC (DNA:RNA)
RNA: B21 RNA with C25G, A26G, U29A, U30G, U31C
DNA 1: CAATCTGAATTCCGGTCTCCC
DNA 2: TGGTGGCTACGACGGGATT
B27: GGGAAGC (DNA:RNA)
RNA: B21 RNA with C25G, A26G, G28A, U29A, U30G, U31C
DNA 1: CAATCTGAATTCCGGTCTCCC
DNA 2: TGGTGGCTACGACGGGATT
B28: CGGAACU (DNA:RNA)
RNA: B21 RNA with A26G, G28A, U29A, U30C
DNA 1: CAATCTGAATTCCGGTCTCCC
DNA 2: TGGTGGCTACGACGGGATT
B29: GGAACUU (DNA:RNA)
RNA: B21 RNA with C25G, A26G, G27A, G28A, U29C
DNA 1: CAATCTGAATTCCGGTCTCCC
DNA 2: TGGTGGCTACGACGGGATT
B30: CGGGAGC (DNA:RNA)
RNA: B21 RNA with A26G, U29A, U30G, U31C
DNA 1: CAATCTGAATTCCGGTCTCCC
DNA 2: TGGTGGCTACGACGGGATT
B31: GGAAGCU (DNA:RNA)
RNA: B1 RNA with U25G, U27A, U28A, G31U
DNA 1: CAATCTGAATTCCGGTCTCCC
DNA 2: TGGTGGCTACGACGGGATT
B32: CGGAGCU (DNA:RNA)
RNA: B21 RNA with A26G, G28A, U29G, U30C
DNA 1: CAATCTGAATTCCGGTCTCCC
DNA 2: TGGTGGCTACGACGGGATT
B33: GGAGCUU (DNA:RNA)
RNA: B21 RNA with C25G, A26G, G27A, U29C
DNA 1: CAATCTGAATTCCGGTCTCCC
DNA 2: TGGTGGCTACGACGGGATT
B34: GGGAACU (DNA:RNA)
RNA: B21 RNA with C25G, A26G, G28A, U29A, U30C
DNA 1: CAATCTGAATTCCGGTCTCCC
DNA 2: TGGTGGCTACGACGGGATT

The assay has as its target T1, RBFOX1 RRM. The experiment in a line: EMSA; HiTS-Eq, 1 nM pool, 10 min; buffer printed only for the single-RNA assays: 10 mM Tris pH 7.5, 150 mM NaCl, 3.4 mM EDTA, 0.001% NP-40, 30 C. The settings on record: tags: His6 N-terminal (pET28a); label: 5' 32P. An outline of the steps:
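Purified RbFox RRM (wild type or mutant) was equilibrated for 10 min in 50 µL with 1 nM of a 5′-radiolabelled pool of RNA with 7 randomized nucleotides, its flanks annealed to DNA oligonucleotides, across increasing protein concentrations. Free RNA was separated by 8% native PAGE, excised, reverse-transcribed, PCR-barcoded and sequenced on an Illumina HiSeq 2500. Relative association constants came from read-count changes of each variant against the control reaction, normalised to the cognate motif.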
A general note: In EMSA bound probe runs differently from free probe, usually more slowly.
In the case of B1, the binding signal is 0.0326 KA relative to UGCAUGU.

As for B2, the binding signal is 0.0173 KA relative to UGCAUGU.

Consider B3, for which the binding signal was 0.0296 KA relative to UGCAUGU.

On to B4, for which the binding signal was 0.00264 KA relative to UGCAUGU.

For the molecule B5, the binding signal is 0.00242 KA relative to UGCAUGU.

For the molecule B6, the binding signal was 0.0217 KA relative to UGCAUGU.

For the molecule B7, the binding signal is 0.0226 KA relative to UGCAUGU.

As to B8, the binding signal was 0.0432 KA relative to UGCAUGU.

As to B9, the binding signal is 0.0357 KA relative to UGCAUGU.

Turning to B10, the binding signal is 0.0133 KA relative to UGCAUGU.

Consider B11, for which the binding signal is 0.00985 KA relative to UGCAUGU.

For B12, the binding signal is 0.0132 KA relative to UGCAUGU.

For B13, the binding signal was 0.0396 KA relative to UGCAUGU.

Regarding B14, the binding signal is 0.00834 KA relative to UGCAUGU.

For the molecule B15, the binding signal is 0.00804 KA relative to UGCAUGU.

With B16, the binding signal was 0.0181 KA relative to UGCAUGU.

Consider B17, for which the binding signal is 0.0135 KA relative to UGCAUGU.

In the case of B18, the binding signal is 0.00966 KA relative to UGCAUGU.

In the case of B19, the binding signal was 0.0182 KA relative to UGCAUGU.

For B20, the binding signal was 0.0102 KA relative to UGCAUGU.

For B21, the binding signal is 0.0116 KA relative to UGCAUGU.

Take B22: the binding signal is 0.0105 KA relative to UGCAUGU.

Turning to B23, the binding signal is 0.0209 KA relative to UGCAUGU.

With B24, the binding signal was 0.035 KA relative to UGCAUGU.

As for B25, the binding signal was 0.0169 KA relative to UGCAUGU.

Consider B26, for which the binding signal is 0.0326 KA relative to UGCAUGU.

B27: the binding signal is 0.036 KA relative to UGCAUGU.

For B28, the binding signal is 0.0254 KA relative to UGCAUGU.

Regarding B29, the binding signal is 0.0138 KA relative to UGCAUGU.

Turning to B30, the binding signal was 0.0286 KA relative to UGCAUGU.

In the case of B31, the binding signal is 0.0135 KA relative to UGCAUGU.

Regarding B32, the binding signal is 0.0245 KA relative to UGCAUGU.

Take B33: the binding signal is 0.0232 KA relative to UGCAUGU.

Take B34: the binding signal is 0.0404 KA relative to UGCAUGU.

The values above are taken from article PMC9911399, “Two distinct binding modes provide the RNA-binding protein RbFox with extraordinary sequence specificity”.
